In PubChem BioAssay (Tox21):
Records with an inconclusive call do not appear. Where a call stands in place of a potency, no number is given. Values without a mark were called inactive. Calls of active or inactive are those of the source. The call rests on the fitted dose curve; in most records, active means well fitted cell-killing curve with a large enough effect in the repeat runs; inconclusive means weak or mixed curves, or effect the other way; inactive means flat fitted curve, though single readings scatter.

Test: qHTS RealTime-Glo MT Cell Viability Assay in HEK293 cells - 32 hour (AID 1224868); further: top concentration of the series differs between compounds; nearly all actives have a fitted effect of over 50% in size
Settings: RealTime-Glo luminescence; series mostly up to 76.8 µM; activity change, negative = cytotoxic: at the top concentration
Description: National Center for Advancing Translational Sciences [NCATS]
NIH Chemical Genomics Center [NCGC]
U.S. Environmental Protection Agency [EPA]
National Institutes of Environmental Health Sciences [NIEHS]
National Toxicology Program [NTP]
U.S. Food and Drug Administration [FDA]
Measure of cell viability is critical in the cell-base assay. Analysis of cell viability is necessary for the characterization of cell responses to cytotoxic drugs and environmental stress. A RealTime-Glo MT Cell Viability Assay to monitor cell viability in real time of continues cell culture during 40 hours of compound treatment was used to screen Tox21 10K library compounds in Hek293 cells. The RealTime-Glo MT Cell Viability Assay is a nonlytic, homogeneous, bioluminescent method to measure cell viability in real time using a simple, plate-based method. The assay involves adding NanoLuc luciferase and a cell-permeant prosubstrate to cells in culture. Viable cells reduce the proprietary prosubstrate to generate a substrate for NanoLuc luciferase. This substrate diffuses from cells into the surrounding culture medium, where it is rapidly used by the NanoLuc Enzyme to produce a luminescent signal. The signal correlates with the number of viable cells, making the assay well suited for cytotoxicity studies.
Tox21 Assay Protocol Summary:
The mixture of Hek293 cell suspension and reagents were dispensed at 600cells/6 ul/well in 1536-well tissue culture treated black solid bottom plates using a Multidrop dispenser. After the assay plates were incubated at a 37 C/5% CO2 incubator for 5 hours, 23 nL of compounds dissolved in DMSO, positive and negative controls was transferred to the assay plate by a pintool work station. The plates were incubated at 37 C for 40 hours. The luminescence intensity were measured at 0h, 8h, 16h, 24h, 32h and 40h time points using ViewLux plate reader during compound treatment.
In the case of `Sc1ccccc1`, the Potency is reported as “inactive”.
For `CCCOC(=O)c1ccccc1C(=O)OCCC`, the Potency was “inactive”.
In the case of `Oc1ccc(Cl)cc1`, the Potency is reported as “inactive”.
In the case of `O=C(O)c1cc(Oc2ccc(C(F)(F)F)cc2Cl)ccc1[N+](=O)[O-]`, the Potency is reported as “inactive”.
With `CCOP(=S)(OCC)Oc1cc(C)nc(C(C)C)n1` the Potency was “inactive”.
For `OCc1ccco1`, the Potency was “inactive”.
With `COC(C)(C)CCCC(C)C/C=C/C(C)=C/C(=O)OC(C)C` (stereo not given) the “activity change, negative = cytotoxic” value was 5.74% [at 35.3 µM].
For `CN(C)C(=O)Cl`, the “activity change, negative = cytotoxic” value was 8.82%.
In the case of `CSc1nnc(C(C)(C)C)c(=O)n1N`, the Potency is reported as “inactive”.
In the case of `O=[N+]([O-])c1ccc(Cl)c(Cl)c1`, the Potency is reported as “inactive”.
For `C[C@]12CC[C@H](O)CC1=CC[C@@H]1[C@@H]2CC[C@]2(C)C(=O)CC[C@@H]12`, the “activity change, negative = cytotoxic” value was -15% [at 35.3 µM].
With `Nc1ccc([As](=O)(O)O)cc1` the Potency was “inactive”.
In the case of `OCCCCO`, the Potency is reported as “inactive”.
With `CCOC(=O)CC(SP(=O)(OC)OC)C(=O)OCC` (stereo not given) the Potency was “inactive”.
For `O=C(O)C1C(C(=O)O)C2(Cl)C(Cl)=C(Cl)C1(Cl)C2(Cl)Cl` (stereo not given), the Potency was “inactive”.
In the case of `N#Cc1cccc(C#N)c1`, the Potency is reported as “inactive”.
With `COc1nc(NC(C)C)nc(NC(C)C)n1` the Potency was “inactive”.
With `Nc1nc(N)nc(NC2CC2)n1` the Potency was “inactive”.
For `C/C=C/c1ccc2c(c1)OCO2`, the Potency was “inactive”.
In the case of `CC(=O)/C=C/c1ccccc1`, the Potency is reported as “inactive”.
With `O=[N+]([O-])c1cc([As](=O)(O)O)ccc1O` the Potency was “inactive”.
For `CNC(=O)O/N=C/C(C)(C)SC`, the Potency was “inactive”.
For `Cl/C=C/Cl`, the Potency was “inactive”.
With `ClC(Cl)c1ccccc1` the Potency was “inactive”.
For `Clc1cnc(Oc2ccc(Oc3ncc(Cl)cc3Cl)cc2)c(Cl)c1`, the Potency was “inactive”.
With `Cc1ccc(N=C=O)cc1N=C=O` the Potency was “inactive”.
For `Cc1cccc(N)c1`, the Potency was “inactive”.
In the case of `Nc1cc(Cl)cc(Cl)c1`, the Potency is reported as “inactive”.
In the case of `CC(C)(C)C(=O)CCl`, the Potency is reported as “inactive”.
With `CN(C)CCC#N` the “activity change, negative = cytotoxic” value was 0.819%.
In the case of `Cc1cccc(N)c1C`, the Potency is reported as “inactive”.
In the case of `CNC(=O)O/N=C(\SC)C(=O)N(C)C`, the Potency is reported as “inactive”.
For `CNC(=O)Oc1cccc2ccccc12`, the Potency was “inactive”.
With `Cc1ccccc1N` the Potency was “inactive”.
With `C=CCN=C=S` the Potency was “inactive”.
In the case of `ClCCOCCCl`, the Potency is reported as “inactive”.
With `CCOP(=S)(OCC)Oc1ccc([N+](=O)[O-])cc1` the Potency was “inactive”.
In the case of `NNc1ccccc1`, the Potency is reported as “inactive”.
For `O=C(O)C(Br)Br`, the Potency was “inactive”.
With `COP(=S)(OC)SCN1C(=O)c2ccccc2C1=O` the Potency was “inactive”.
